AMA1-RON2 inh: disrupts binding of P. falciparum AMA1 to RON2. 0.2% of 360,000 active. Potency, µM (series often up to 58.2 µM), for the others: at the highest dose activity change, negative = inhibition, most hits filed as inhibitors. AlphaScreen AMA1-biotinylated RON2 peptide binding;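 note: 0% = vehicle wells and -100% = peptide control; nearly all actives have a fitted effect of over 45% in size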
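AMA1 (3D7) with his tag at 25 nM final met compounds first, then biotinylated RON2 peptide at 25 nM; detection used donor plus acceptor beads, 10 µg/mL apiece, read by AlphaScreen after 30 min at room temperature.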
Pf growth 48h: P. falciparum growth inhibition at 48 hours (one generation); Potency, µM (highest dose often 28.7 µM), inactives show at the highest dose activity change, negative = inhibition, hits mostly inhibitors; 5.9% of 310,000 active; AID 504832; P. falciparum luciferase growth in erythrocytes, 48 h; note: % is set by controls: 0 for no effect and ±100 for the full control effect
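Growth was read as firefly luciferase luminescence after a 48 h, 37 C, 5% CO2 exposure of compounds to reporter-bearing P. falciparum cultures (0.1% parasitemia, 2% hematocrit final) in Albumax-supplemented RPMI 1640.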
Pf growth 96h: P. falciparum growth inhibition at 96 hour, primary screen for plastid delayed-death inhibitors; 6.9% of 320,000 active; AID 504834; Potency, µM (series often up to 28.7 µM), without a hit: at the highest dose activity change, negative = inhibition, most hits filed as inhibitors; P. falciparum luciferase reporter growth, 96 h; note: % is set by controls: 0 for no effect and ±100 for the full control effect
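96 h incubation, 37 C, 5% CO2, of luciferase-reporter P. falciparum-infected RBCs (2% hematocrit, 0.05% parasitemia final) with test compounds; endpoint luminescence.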
SARS PLP yeast: inhibitors of SARS-CoV papain-like protease in yeast. S. cerevisiae expressing SARS-CoV PLpro, growth rescue. Potency, µM (doses to about 32.9 µM), without a hit: top-dose activity, positive = growth rescue, most hits filed as activators. 0.19% of 330,000 active; calls by dose curve; note: 0% is about no effect; nearly all actives have a fitted effect of over 55% in size
* marks the source's active call; other numbers are inactive results. Hits are enriched below; roughly 9.4% of the tested compounds scored in any of these assays. Unless noted, calls come from the whole dose curve; as a rule, active = well fitted curve in the direction sought with a large enough effect; inconclusive = small, poorly fitted or top-dose-only effect, or another doubt; inactive = no such curve, though single readings can be large; an effect the other way counts as inactive or inconclusive. Potency is the fitted concentration of half-maximal effect.

`C[C@H](CO)N1C[C@H](C)[C@@H](CN(C)S(=O)(=O)c2ccc(F)cc2)Oc2c(NC(=O)c3ccncc3)cccc2C1=O` gave AMA1-RON2 inh 15.1%.
Screening Cc1ccc(NC(=O)CN(C)C(=O)CNC(=O)c2ccc3c(c2)OCO3)cc1 returned AMA1-RON2 inh 11.8%, Pf growth 48h 1.1%, Pf growth 96h 51.8% and SARS PLP yeast -4.2%.
Screening O=C(CCn1c(=S)[nH]c2cc3c(cc2c1=O)OCO3)NCc1cccc(Cl)c1 returned AMA1-RON2 inh 57.8%, Pf growth 48h -14.8%, Pf growth 96h inconclusive and SARS PLP yeast 0.6%.
For CCCc1nc([N+](=O)[O-])c(S(=O)(=O)c2ccccc2)n1CC(C)C the results were AMA1-RON2 inh 7.3%, Pf growth 48h 9.28µM*, Pf growth 96h 11.7µM* and SARS PLP yeast inconclusive.
O=C(CN1C(=O)CCS(=O)(=O)c2ccccc21)NCCc1ccccc1 was read as AMA1-RON2 inh 10.4%, Pf growth 48h 20.7%, Pf growth 96h 22.7% and SARS PLP yeast 3.4%.
For COc1ccc(-c2c(O)c(C#N)c(-c3ccccc3)n(-c3ccc(OC)cc3)c2=O)cc1 the results were AMA1-RON2 inh 2.0%, Pf growth 48h 7.3%, Pf growth 96h -5.3% and SARS PLP yeast 14.5%.
CC12CCC(C(=O)N(CSC(=S)N/N=C\c3ccccc3O)C1=O)C2(C)C (stereo not drawn) was read as AMA1-RON2 inh 20µM*, Pf growth 48h 10.4µM*, Pf growth 96h inconclusive and SARS PLP yeast 8.5%.
O=c1[nH][nH]cc1C=Nc1cc(Cl)ccc1O was read as AMA1-RON2 inh 39.4%, Pf growth 48h inconclusive, Pf growth 96h 6.57µM* and SARS PLP yeast -6.8%.
For CCc1nnc(NC(=O)C2(C)COC(c3ccc(OC)cc3)OC2)s1 (stereo not drawn) the results were AMA1-RON2 inh -9.5%, Pf growth 48h inconclusive, Pf growth 96h inconclusive and SARS PLP yeast -0.2%.
c1ccc(Cn2nnnc2C(c2cccnc2)N2CCN(C3CCCCC3)CC2)cc1 (stereo not drawn) was read as AMA1-RON2 inh -6.2%, Pf growth 48h inconclusive, Pf growth 96h 13.1µM* and SARS PLP yeast 9.4%.
O=C(/C=C/c1ccccc1O)c1ccc(Cl)cc1 was read as AMA1-RON2 inh -8.3%, Pf growth 48h 27.2%, Pf growth 96h 14.7µM* and SARS PLP yeast -6.9%.
`O=S(=O)(c1ccc(Oc2ccc(Cl)cc2)c(S(=O)(=O)N2CCCCC2)c1)N1CCCCC1` gave AMA1-RON2 inh 4.3%, Pf growth 48h 4.65µM* and SARS PLP yeast -0.9%.
`CS(=O)(=O)N(CC(=O)N1CCN(C(c2ccccc2)c2ccccc2)CC1)C1CCCCC1` gave AMA1-RON2 inh -19.3%, Pf growth 96h 2.62µM* and SARS PLP yeast 2.1%.
For CCOc1cc(/C=N/NC(N)=S)cc(Br)c1OCc1ccccc1C the results were AMA1-RON2 inh 31.6%, Pf growth 48h 13.1µM* and SARS PLP yeast -1.4%.
`CC(=O)c1ccc(N2CCN(c3ccnc4cc(Cl)ccc34)CC2)cc1` gave AMA1-RON2 inh -20.1%, Pf growth 48h 10.4µM*, Pf growth 96h 6.57µM* and SARS PLP yeast inconclusive.
Screening COc1ccc2cc(CN(Cc3cccnc3)S(=O)(=O)c3ccccc3)c(=O)[nH]c2c1 returned AMA1-RON2 inh -4.5%, Pf growth 48h 10.4µM* and SARS PLP yeast -5.3%.
COc1ccc(-n2cc(-c3ccc(C)cc3)[n+]3c2SCC3)cc1 was read as AMA1-RON2 inh -20.4%, Pf growth 48h 0.586µM*, Pf growth 96h inconclusive and SARS PLP yeast -21.4%.
For Cn1c(=O)[nH]c(=O)c2c1nc(N1CCN(CCO)CC1)n2Cc1ccccc1Cl the results were AMA1-RON2 inh 2.1%, Pf growth 48h -4.5%, Pf growth 96h inconclusive and SARS PLP yeast -1.8%.
O=C(C1CCCCC1)N1CCN(c2ccnc3cc(Cl)ccc23)CC1 was read as AMA1-RON2 inh 0.0%, Pf growth 48h 1.85µM*, Pf growth 96h 3.29µM* and SARS PLP yeast -4.5%.
For COCCn1c(SC(C)C(=O)Nc2ncc(Cl)cc2Cl)nc2ccccc21 (stereo not drawn) the results were AMA1-RON2 inh 4.6%, Pf growth 48h inconclusive and SARS PLP yeast -6.2%.
`COCCNc1c2c(c(C#N)c3nc4ccccc4n13)CCCC2` gave AMA1-RON2 inh 35.6%, Pf growth 48h 1.65µM*, Pf growth 96h inconclusive and SARS PLP yeast -0.9%.
For COc1ccc2nc(C)cc(Nc3ccc(C)cc3)c2c1 the results were AMA1-RON2 inh 0.0%, Pf growth 48h inconclusive, Pf growth 96h 9.1% and SARS PLP yeast -3.4%.

Assay outcomes: PubChem, National Center for Advancing Translational Sciences (NCATS)
